The values below come from the supplement of paper PMC12669032.

One test has as its system Roseburia intestinalis. Description: growth AUC relative to DMSO control (median of replicates) (fraction); higher = more growth (less inhibition), active = hit call of the paper. The conditions noted are these: 20 µM; 24 h. An outline of the steps:
(§1)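 Starting at OD600 0.05, gut bacterial monocultures in mGAM were grown anaerobically at 37 °C with 20 µM compound (1% DMSO) under pierced gas-permeable seals. OD600 was read every hour for 24 h, and the lowest OD of each curve was set to 0. Area under the growth curve was normalised to the plate median of solvent-only wells, or to row and column medians on the industrial chemical plate, and the median of three biological replicates grown on separate days is given.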

The subject of a further test is Streptococcus salivarius. Described as above. The following applies: 20 µM; 24 h. The gist of the method: as §1

A number with no mark means an inactive call.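 The calls were made as follows: active = AUC reduced over 20% with Padj below 0.05 in at least 2 of 3 replicates; inactive = otherwise.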

As for `COP(=S)(OC)Oc1ccc(Sc2ccc(OP(=S)(OC)OC)cc2)cc1`, the results for the “growth AUC” value in the test on Roseburia intestinalis and in the test with Streptococcus salivarius were 1.03 and 1.01, respectively.

With `O=C(O)C(Cl)Cl`, the “growth AUC” value in the test with Roseburia intestinalis and with Streptococcus salivarius was 1.02 each time.

Consider `CSc1nnc(C(C)(C)C)c(=O)n1N`, for which the “growth AUC” value was 1.06 in the test on Roseburia intestinalis and 1.01 with Streptococcus salivarius.

Take `CCOP(=S)(OCC)SCS(=O)C(C)(C)C` (stereo unspecified): the “growth AUC” value in the test on Roseburia intestinalis and with Streptococcus salivarius was 1.04 each time.

`CCOP(=S)(OCC)SCSP(=S)(OCC)OCC`: the figures for the “growth AUC” value with Roseburia intestinalis and in the test on Streptococcus salivarius were 1.09 and 0.958, respectively.

For the compound `O=[N+]([O-])c1ccc(O)c([N+](=O)[O-])c1`, the “growth AUC” value with Roseburia intestinalis was 0.912; in the test with Streptococcus salivarius it was 0.992.

Turning to `CC(C)[C@H](C(=O)O[C@H](C#N)c1cccc(Oc2ccccc2)c1)c1ccc(Cl)cc1`, the “growth AUC” value is 0.913 in the test with Roseburia intestinalis and 0.948 in the test with Streptococcus salivarius.

For the compound `COP(=S)(OC)SCN1C(=O)c2ccccc2C1=O`, the “growth AUC” value in the test on Roseburia intestinalis is 0.901; in the test on Streptococcus salivarius, 0.979.
